Data reported in PubChem BioAssay (EPA / NIEHS).
Several values for one entry are separate records, joined by “and”; a condition that tells them apart may be missing. Identical values can stand only once. Activity calls are given as the source filed them. Rule for the calls: active = hit-call score of the fitted dose curve at least 0.9, where 1 is the maximum; inactive = score below 0.9.

read-out: Interferon-gamma inducible Protein 10 (IP10), CXCL10 (gene 3627); assay: BSK_KF3CT_IP10: BioMAP Diversity Plus: KF3CT Assay for Interferon-gamma inducible Protein 10 (IP10) Biomarker Activity (AID 2283068); settings: primary human keratinocytes with fibroblasts; actives raise or lower the signal
Procedure: BSK_KF3CT is a cell-based, multiplexed-readout assay that uses keratinocytes and foreskin fibroblasts, a human skin primary cell co-culture, with measurements taken at 24 hours after chemical dosing in a 96-well plate.BSK_KF3CT_IP10 is an assay component measured in the BSK_KF3CT assay. It measures IP-10 antibody related to regulation of gene expression using ELISA technology.Data from the assay component BSK_KF3CT_IP10 was analyzed into 1 assay endpoint. This assay endpoint, BSK_KF3CT_IP10, was analyzed with bidirectional fitting relative to DMSO as the negative control and baseline of activity. Using a type of binding reporter, gain or loss-of-signal activity can be used to understand changes in the signaling as they relate to the gene CXCL10. Furthermore, this assay endpoint can be referred to as a primary readout, because this assay has produced multiple assay endpoints where this one serves a signaling function. To generalize the intended target to other relatable targets, this assay endpoint is annotated to the cytokine intended target family, where the subfamily is chemotactic factor.
The levels of cell surface (or secreted, indicated by the prefix "s") biomarker endpoints were measured by ELISA. Overt cytotoxicity to cells in confluent adherent cultures (all systems other than the BT system) was assessed by measuring total protein levels using sulforhodamine B (SRB) staining in parallel cultures at the time of biomarker measurements, indicated as SRB endpoints. For proliferation assays for adherent cell types, individual cell types are cultured at sub-confluence and relative cell numbers quantified by SRB staining at time points optimized for each system (48 h: 3C and CASM3C systems; 72 h: BT and HDF3CGF systems; 96 h: SAg system). SRB was performed by staining cells with 0.1% SRB after fixation with 10% TCA and reading wells at 560 nm.Viability and proliferation of PBMC (T cells) was quantified by Alamar Blue reduction for the SAg and BT systems. For PBMC viability (referred to as PBMC Cytotoxicity within the assay endpoint names), cells were plated (75,000/well in a 96-well plate) and then chemical samples added for 1 h before addition of activators, SEB and TSST-1 (20 ng/mL final concentration each). Cells were incubated for 90 h. Then, Alamar Blue (20 uL/well) (Invitrogen, Cat DAL1100) was added for 6 h, and the plates were read with a fluorescence microplate reader at 546/580 nm (excitation/emission). For PBMC proliferation, cells were plated and activated as above but incubated for only 16 h prior to addition of Alamar Blue. Plates were read after 6 h.

Row | Compound | AC50 | outcome
1 | C=COC(=O)C(C)(C)CCCCCC | 34.7 µM (active) | 
2 | O=C1OC2(c3ccccc31)c1cc(I)c(O)c(I)c1Oc1c2cc(I)c(O)c1I | 18.4 µM (active) | 
3 | CCCCCCCCCCCCOS(=O)(=O)O | 33.4 µM (active) | 
4 | O=C1NS(=O)(=O)c2ccccc21 |  | inactive
5 | Oc1cc2ccccc2cc1O |  | inactive
6 | O=C(CC(=O)C(F)(F)C(F)(F)C(F)(F)F)c1cccs1 |  | inactive
7 | CN(CCO)S(=O)(=O)C(F)(F)C(F)(F)C(F)(F)C(F)(F)C(F)(F)C(F)(F)C(F)(F)C(F)(F)F |  | inactive
8 | CCCCCCCCCCCCCCCCCC[N+](C)(C)Cc1ccccc1 | 2.54 µM (active) | 
9 | O=C(CCCN1CCC(O)(c2ccc(Cl)cc2)CC1)c1ccc(F)cc1 |  | inactive
10 | CC(C)(C)c1ccc(O)c(O)c1 | 33.8 µM (active) | 
11 | CC1=NN(c2ccccc2)C(=O)C1 |  | inactive
12 | CCCCCCCCCCCCCCC |  | inactive
13 | O=P(O)(O)CCC(F)(F)C(F)(F)C(F)(F)C(F)(F)C(F)(F)C(F)(F)C(F)(F)C(F)(F)F |  | inactive
14 | C=CC(C)(CCC=C(C)C)OC(C)=O (stereo not given) |  | inactive
15 | CC[N+](CC)(CC)Cc1ccccc1 |  | inactive
16 | Cc1ccc(C(=O)c2ccccc2)cc1 |  | inactive
17 | O=C(O)CCC(F)(F)C(F)(F)C(F)(F)C(F)(F)C(F)(F)F |  | inactive
18 | CCCCCCCCCCCC | 11.1 µM (active) and 10.1 µM (active) | 
19 | CN(C)c1ccc(C(=C2C=CC(=[N+](C)C)C=C2)c2ccccc2)cc1 | 0.39 µM (active) | 
20 | Cc1ccc(N=Nc2c(O)ccc3ccccc23)c(C)c1 |  | inactive

Row | Compound | AC50 | outcome
21 | OCC(F)(F)C(F)(F)C(F)(F)C(F)(F)C(F)(F)C(F)(F)C(F)(F)C(F)(F)C(F)(F)C(F)(F)C(F)(F)F |  | inactive
22 | O=C(NCc1ncc(C(F)(F)F)cc1Cl)c1c(Cl)cccc1Cl |  | inactive
23 | NC(=NCCCCCCN=C(N)/N=C(\N)Nc1ccc(Cl)cc1)/N=C(\N)Nc1ccc(Cl)cc1 | 6.16 µM (active) | 
24 | O=P(O)(O)CCC(F)(F)C(F)(F)C(F)(F)C(F)(F)C(F)(F)C(F)(F)F |  | inactive
25 | OCCN1CN(CCO)CN(CCO)C1 |  | inactive
26 | CCCCC(CC)C(=O)O (stereo not given) |  | inactive
27 | O=C(NO)c1ccccc1 |  | inactive
28 | CCCCCc1ccc(O)cc1 | 29.2 µM (active) | 
29 | COC1=CC(=O)C[C@@H](C)[C@]12Oc1c(Cl)c(OC)cc(OC)c1C2=O |  | inactive
30 | CN(C)CCOC(c1ccccc1)c1ccccc1 |  | inactive
31 | CS(=O)(=O)c1ccc([C@@H](CC2CCCC2)C(=O)Nc2cnccn2)cc1Cl |  | inactive
32 | Cc1cccc2c1ccc1ccccc12 |  | inactive
33 | COCN(COC)c1nc(N(COC)COC)nc(N(COC)COC)n1 |  | inactive
34 | CCC(C)c1ccccc1O (stereo not given) |  | inactive
35 | COc1cc(OC)nc(NC(=O)NS(=O)(=O)Nc2ccccc2C(=O)N(C)C)n1 |  | inactive
36 | O=C1c2ccc(O)c(O)c2C(=O)c2c(O)ccc(O)c21 |  | inactive
37 | C=CC(=C)CC/C=C(\C)CCC=C(C)C |  | inactive
38 | OCC(CO)(CBr)CBr |  | inactive
39 | Oc1ccc(Cc2ccccc2O)cc1 |  | inactive
40 | O=C(O)C(F)(F)OC(F)(F)C(F)(F)OC(F)(F)C(F)(F)OC(F)(F)C(F)(F)C(F)(F)C(F)(F)F | 7.51 µM (active) and 7.14 µM (active) | 
